Shn3 3UTR inh = reduces Shn3 3'UTR luciferase signal in osteoblasts. Clone20 osteoblast Shn3 3'UTR firefly luciferase, 24 h. inhibition, % at 12.5 µM. 360,000 tested, 0.52% active. AID 588674;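 active = mean inhibition of at least 75% with every replicate also reaching 75%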;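 note: 0% = median of neutral control wells and 100% = pilot-screen positive control compound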
PAX8 reporter = inhibitors of PAX8 transcriptional activity in RMG-I cells. inhibition, % at 12.6 µM. 360,000 tested, 1.2% active. RMG-I TPO-luciferase reporter, SteadyGlo, 24 h;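 active = mean replicate inhibition at least 60% with every replicate also reaching 60%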;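 note: luciferase light reporting Pax8 driven TPO promoter activity; plate controls were median of neutral control wells for no effect and mitoxantrone controls for full effect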
EWS-Fli block = blocks EWS/Fli oncoprotein-driven transcription | A673 NR0B1-luciferase reporter, viability-normalised | 350,000 tested, 0.67% active | AID 651661 | inhibition, % at 12.6 µM;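 active = mean inhibition of at least 50% after viability correction, with every replicate also passing that limit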;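 note: firefly luciferase signal divided by Alamar Blue viability fluorescence both relative to DMSO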
Peg3 promoter = Peg3 promoter activity inhibition; inhibition, % at 20 µM; AID 588405; HeLa PEG-Prom luciferase reporter, luminescence, overnight; 360,000 tested, 1.7% active;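 active = inhibition of at least 50% at 20 µM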
ABHD5-PLIN5 inh = ABHD5-PLIN5 protein interaction inhibition; Q00G26+Q8WTS1; Split G. princeps luciferase complementation, luminescence, 4 h; inhibition, % at 4 µM; 360,000 tested, 0.78% active;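 active = inhibition above the mean inhibition across every tested compound plus 3 SD, cut at about 22% in these data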;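 note: 0% = DMSO only wells and the 100% control is not disclosed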
Target sequence (Q00G26 whole entry, looked up): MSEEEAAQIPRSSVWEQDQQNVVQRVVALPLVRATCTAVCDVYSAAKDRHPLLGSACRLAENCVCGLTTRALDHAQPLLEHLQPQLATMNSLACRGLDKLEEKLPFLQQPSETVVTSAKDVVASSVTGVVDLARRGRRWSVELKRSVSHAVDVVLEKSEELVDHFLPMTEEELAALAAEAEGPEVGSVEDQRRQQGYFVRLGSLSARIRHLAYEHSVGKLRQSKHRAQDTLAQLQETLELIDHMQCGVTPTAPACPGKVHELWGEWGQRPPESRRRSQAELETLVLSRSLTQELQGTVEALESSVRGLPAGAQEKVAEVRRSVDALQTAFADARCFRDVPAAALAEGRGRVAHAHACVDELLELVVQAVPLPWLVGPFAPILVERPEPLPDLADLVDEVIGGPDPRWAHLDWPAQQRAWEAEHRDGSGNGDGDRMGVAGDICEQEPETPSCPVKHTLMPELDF
Target sequence (Q8WTS1 whole entry, looked up): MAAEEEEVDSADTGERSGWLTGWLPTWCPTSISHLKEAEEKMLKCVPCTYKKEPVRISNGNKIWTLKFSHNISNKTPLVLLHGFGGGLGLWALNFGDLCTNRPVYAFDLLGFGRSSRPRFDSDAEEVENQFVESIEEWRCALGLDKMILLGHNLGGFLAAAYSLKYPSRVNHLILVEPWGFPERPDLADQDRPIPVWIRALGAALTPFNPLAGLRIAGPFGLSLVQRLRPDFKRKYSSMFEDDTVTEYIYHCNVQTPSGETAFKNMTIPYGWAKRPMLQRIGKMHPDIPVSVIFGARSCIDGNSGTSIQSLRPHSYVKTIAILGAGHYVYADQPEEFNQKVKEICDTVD
MITF TRPM1 inh = reduces MITF-dependent TRPM1 promoter luciferase signal. SK-MEL-5 TRPM1 promoter luciferase, 24 h. inhibition, % at 12.5 µM. 330,000 tested, 0.83% active. AID 488899;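 active = mean inhibition across replicates of 60% or more, whatever share of single replicates reaches that level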
The depositor's hits bear a star; · = not tested or not shown. Hits are enriched below; roughly 3% of the tested compounds scored in any of these assays.

SMILES	Shn3 3UTR inh	PAX8 reporter	EWS-Fli block	Peg3 promoter	ABHD5-PLIN5 inh	MITF TRPM1 inh
Cc1ccc(/C=N/NC(=O)CSc2nc3ccccc3c(=O)n2-c2ccccc2C)s1	34.6	·	·	50.9*	0.8	6.6
Cc1cc(C)c(O)c(-c2cc(C(=O)Nc3ccc(S(=O)(=O)N4CCOCC4)cc3)[nH]n2)c1	91.0*	·	·	59.0*	-3.0	-4.6
Cc1c(C(=O)N(Cc2ccccc2)C(C)C)oc2ccc(S(=O)(=O)N3CCOCC3)cc12	23.1	17.6	·	51.1*	1.0	7.0
Cc1ncc(CO)c2c1Oc1nc(-c3ccccc3)nc(SCC(=O)Nc3cccc(O)c3)c1C2	-2.5	28.3	-0.4	64.5*	-8.5	4.0
CCOC(=O)c1ccc(NC(=O)c2cc3ccccc3o2)cc1	-39.6	·	·	-229.9	-10.4	-112.3
C[C@H](CO)N1C[C@H](C)[C@H](CN(C)Cc2ccc(-c3ccccc3)cc2)Oc2cc(C#C[C@@H](C)O)ccc2S1(=O)=O	·	16.7	-15.8	·	·	·
CCCOc1ccc(/C=N/NC(=S)Nc2ccccc2[N+](=O)[O-])c(O)c1	·	94.4*	·	·	·	·
N#Cc1cccc(-c2ccc([C@@H]3[C@@H]4CN(S(=O)(=O)c5ccc(-c6ccccc6)cc5)C[C@H]3N4)cc2)c1	·	40.6	74.4*	·	·	·
Oc1ccc(C[C@H]2CN([C@@H](Cc3ccc(O)cc3)CN3CCC[C@@H]3CN3C(=S)NC[C@@H]3Cc3ccccc3)C(=S)N2CCc2ccccc2)cc1	-1.9	22.0	31.2	33.3	27.1*	·
O=C(Nc1cccc(Cl)c1)N1C[C@@H]2[C@H](c3ccccc31)[C@@H](CO)N2C(=O)C1CC1	·	8.9	1.8	·	·	·
Cc1cc(C)c(C#N)c(SCC(=O)c2ccc(Cl)cc2Cl)n1	20.0	·	-13.1	60.0*	-10.0	3.1
Cc1ccc(-c2ccc([C@@H]3[C@H](CO)N4CCCCN(C(=O)c5ccc(F)cc5)C[C@@H]34)cc2)cc1	·	72.0*	3.0	·	·	·
COc1ccc(-c2onc3ccc(Br)cc23)cc1	1.4	-14.8	·	-85.3	-8.2	-19.6
COc1ccc(C(=O)Nc2nc3ccc(OC)cc3s2)cc1	-112.5	-129.1	-81.3	-297.8	7.2	-54.4
COC(=O)[C@H]1[C@@H]2COc3ccccc3[C@H]2N[C@H]1C(=O)OC	·	13.2	-7.7	·	·	·
N=c1n(Cc2ccccc2)c2ccccc2n1Cc1ccccc1	69.1	34.4	·	34.0	10.0	-2.6
CC(=O)Oc1ccccc1/C=C/c1ccc2ccccc2[n+]1C	-156.3	-75.2	-93.3	-316.8	8.9	-69.7
CCCCN1CC(COCc2ccccc2)Oc2cccc(OCCN3C(=O)[C@@H]4[C@H](C3=O)C3C=C[C@H]4C3)c2S1(=O)=O (stereo partly drawn)	53.4	84.7*	19.8	59.1*	2.2	10.8
COc1ccc(NC(=O)c2ccc(Cl)nc2)cc1S(=O)(=O)N1CCOCC1	-3.5	14.5	0.9	5.4	1.5	7.2
COc1ccccc1-c1sc2cc3c(cc2c1-c1ccc(OCCN2CCCCC2)cc1)OCO3	-12.6	29.5	33.1	100.1*	16.9	-0.9
CCCN1CCC(=NNc2ccc(S(=O)(=O)N(CC)CC)cc2[N+](=O)[O-])CC1	16.2	34.7	61.1*	43.6	2.0	19.8
CCN(c1ccccc1)S(=O)(=O)c1cccc(C(=O)OCC(=O)c2c(N)n(C)c(=O)n(C)c2=O)c1	6.1	1.7	4.9	32.0	-11.6	·
Cn1c(N)c(C(=O)COC(=O)c2ccccc2C(=O)c2ccc(Cl)c([N+](=O)[O-])c2)c(=O)n(C)c1=O	16.2	·	·	96.2*	0.8	92.0*
COc1ccc(N2CCN(CCC(=O)c3ccc4ccccc4c3)CC2)cc1	-9.1	-7.8	-7.4	103.8*	16.4	5.1
Cc1ccc(CNc2nc3cc(-c4ccccc4C)sc3c(=O)n2C)c(C)c1	-3.7	27.4	9.7	17.4	-7.8	·

Bioassay records as filed in PubChem.
